Unmarked numbers belong to inactive results. Records with an inconclusive call do not appear. A call without a number means that no potency is given here. Activity calls are given as the source filed them. Calls follow the shape of the dose curve; as a rule, active = well fitted curve in the direction sought with a large enough effect; inconclusive = small, poorly fitted or top-dose-only effect, or another doubt; inactive = no such curve, though single readings can be large; an effect the other way counts as inactive or inconclusive.
Tests used:
[1] = molecular target: Phospholipid hydroperoxide glutathione peroxidase GPX4 (Homo sapiens) (UniProt P36969); assay: Primary qHTS Assay for Inhibitors of Recombinant Selenoprotein Glutathione Peroxidase 4 (GPX4) (AID 1845192); also: nearly all actives have a fitted effect of over 65% in size; as to activity change, negative = inhibition: series mostly up to about 50 µM
Outline: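 NADPH consumption, followed by fluorescence at 340/450 nm between 0 and 15 min, reports GPX4 activity via coupled glutathione reductase (100 nM). Enzyme 200 nM was pre-exposed to compound 30 min; 0.5 mM cumene hydroperoxide and 1 mM GSH served as substrates.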

[2] = molecular target: Luciferin 4-monooxygenase (Photinus pyralis) (UniProt P08659); assay: Primary firefly luciferase (FLuc) qHTS assay for identification of artifact compounds. (AID 1845220); also: nearly all actives have a fitted effect of over 60% in size; also: potency is read from the fitted curve at half-maximal effect; as to activity change, negative = inhibition: series mostly up to about 54 µM
Outline: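 Cell-free, 1536-well qHTS. Buffer pH 7.6 with 0.01% Tween-20 and 0.05% BSA; 10 uM D-luciferin, 10 uM ATP; 10 nM P. pyralis luciferase; luminescence after 5 min.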

[3] = tested on: Nanoluciferase (engineered Oplophorus gracilirostris luciferase); assay: Primary Nanoluciferase (NLuc) qHTS assay for identification of artifact compounds. (AID 1845222); also: series mostly up to about 54 µM
Outline: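 Compounds are pinned into diluted (1:55) conditioned medium of NLuc-expressing S16 cells and held 15 min at room temperature protected from light. Nano-Glo substrate follows, and luminescence is read 5 min later.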

[4] = Primary redox qHTS assay for identification of artifact compounds. (AID 1845223)
Outline: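 Amplex Red (25 uM) and HRP (250 mU/mL) in HBSS, with compounds for 15 min, then 250 uM DTT for 30 min, room temperature, dark. Fluorescence 525/598 nm read; normalized to DMSO and 10 uM DA3003; Hill fit.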

Sequence of Phospholipid hydroperoxide glutathione peroxidase GPX4 (Homo sapiens) (P36969 whole entry, looked up): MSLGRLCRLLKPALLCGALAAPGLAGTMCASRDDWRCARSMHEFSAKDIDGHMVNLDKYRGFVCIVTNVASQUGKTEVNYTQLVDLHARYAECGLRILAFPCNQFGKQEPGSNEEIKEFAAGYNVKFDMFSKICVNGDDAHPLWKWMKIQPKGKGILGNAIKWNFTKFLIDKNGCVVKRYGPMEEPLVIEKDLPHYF

CC(C)=CCC/C(C)=C/Cc1ccc(O)c(C2OC(=O)c3cc(C(=O)O)cc(O)c32)c1O (stereo not drawn)
Potency [1]: inactive
Potency [2]: inactive
Potency [3]: inactive

CO[C@H]1C[C@@H]2CC[C@@H](C)[C@@](O)(O2)C(=O)C(=O)N2CCCC[C@H]2C(=O)O[C@H]([C@H](C)C[C@H]2CC[C@@H](OP(C)(C)=O)[C@H](OC)C2)CC(=O)[C@H](C)/C=C(\C)[C@@H](O)[C@@H](OC)C(=O)[C@H](C)C[C@H](C)/C=C/C=C/C=C/1C
Potency [1]: inactive
Potency [2]: inactive
Potency [3]: inactive

Cc1ccc([N+](=O)[O-])cc1S(=O)(=O)N(C)/N=C/c1cnc2ccc(Br)cn12
Potency [1]: inactive
Potency [2]: inactive
Potency [3]: inactive
Potency [4]: inactive

CC1OC(OC2C(OC3C(O[C@H]4CC[C@@]5(C)C(CC[C@]6(C)C5C(=O)C=C5C7CC(C)(C)CC(O)[C@]7(C)CC[C@]56C)C4(C)C)OC(C(=O)O)C(O)C3O)OCC(O)C2O)C(O)C(O)C1O (stereo partly drawn)
Potency [1]: inactive
activity change, negative = inhibition [2]: 2.88% [at 11.6 µM]
activity, negative = inhibition [3]: -14.3% [at 11.6 µM]
redox activity (% of DA3003) [4]: 2.04% [at 11.5 µM]

Cc1cc(NC(=O)Nc2ccc(F)c(F)c2)n(-c2ccccc2)n1
Potency [1]: inactive
Potency [2]: inactive
Potency [3]: inactive

CC(Oc1ccc2[nH]nc(/C=C/c3cnn(CCO)c3)c2c1)c1c(Cl)cncc1Cl (stereo not drawn)
Potency [1]: inactive
Potency [2]: inactive
Potency [3]: inactive

CC(C)(C)Nc1nc(Nc2ccc(C(N)=O)cc2)cc(N)c1C#N
Potency [1]: inactive
Potency [2]: inactive
Potency [3]: inactive

CC(C)CC1NC(=O)C2CC3(O)c4ccccc4NC3N2C1=O (stereo not drawn)
Potency [1]: inactive
Potency [2]: inactive
Potency [3]: inactive

C/C=C/C1=CC2=C(CO1)C(=O)C(C)(O)C(OC(=O)c1c(C)cc(OC)cc1O)C2 (stereo not drawn)
Potency [1]: inactive
Potency [2]: inactive
Potency [3]: inactive

CC(=O)SCC(=O)c1ccc(NS(=O)(=O)c2ccc(OCCCN(C)C)cc2)nc1
Potency [1]: inactive
Potency [2]: inactive
Potency [3]: inactive
Potency [4]: inactive

C[C@@H]1CCC/C=C/[C@H]2CC(=O)C[C@@H]2[C@@H](O)/C=C/C(=O)O1
Potency [1]: inactive
Potency [2]: inactive
Potency [3]: inactive

C[C@@H]1O[C@@H](O[C@H]2[C@H](O)[C@@H](O)[C@H](O[C@H]3[C@H](O[C@H]4CC[C@@]5(C)C(=CC[C@@H]6C5CC[C@]5(C)[C@@H]7[C@H](C[C@@H]65)O[C@]5(CC[C@@](C)(CO[C@@H]6O[C@H](CO)[C@@H](O)[C@H](O)[C@H]6O)O5)[C@H]7C)C4)O[C@H](CO)[C@@H](O)[C@@H]3O)O[C@@H]2CO)[C@H](O)[C@H](O)[C@H]1O (stereo partly drawn)
Potency [1]: inactive
activity change, negative = inhibition [2]: -0.0839% [at 11.6 µM]
activity, negative = inhibition [3]: 1.75% [at 11.6 µM]

C=C[C@H]1[C@H](O[C@@H]2O[C@H](CO)[C@@H](O)[C@H](O)[C@H]2O)OC=C(C(=O)OC)[C@H]1C/C=C(/C=O)[C@@H]1C(C(=O)OC)=CO[C@@H](O[C@@H]2O[C@H](CO)[C@@H](O)[C@H](O)[C@H]2O)[C@@H]1C=C
Potency [1]: inactive
Potency [2]: inactive
Potency [3]: inactive
Potency [4]: inactive

C/C=C1\[C@H](O[C@@H]2O[C@H](CO)[C@@H](O)[C@H](O)[C@H]2O)OC=C2C(=O)OCCc3ccc(O)c(c3)Oc3ccc(cc3)CCOC(=O)C[C@H]21
Potency [1]: inactive
Potency [2]: inactive
Potency [3]: inactive

O=C(OC1C=C(CO)C2C(OC3OC(CO)C(O)C(O)C3O)OC=CC12)c1ccc(O)cc1 (stereo not drawn)
Potency [1]: inactive
Potency [2]: inactive
Potency [3]: inactive

CC1=C(C(=O)O[C@@H]2O[C@H](COC3OCC(O)C(O)C3O)[C@@H](O)[C@H](O)[C@H]2O)C(C)(C)CCC1 (stereo partly drawn)
Potency [1]: inactive
Potency [2]: inactive
Potency [3]: inactive

Cc1cc(C)cc(C(=O)NOCCCCCC(=O)NO)c1
Potency [1]: inactive
Potency [2]: inactive
Potency [3]: inactive

COc1ccc(/C=C/C(=O)O[C@H]2[C@H](O[C@H]3[C@@H]4C=CO[C@@H](O[C@@H]5O[C@H](CO)[C@@H](O)[C@H](O)[C@H]5O)[C@@H]4[C@@]4(CO)O[C@@H]34)O[C@@H](C)[C@H](O)[C@H]2OC(C)=O)cc1
Potency [1]: inactive
Potency [2]: inactive
Potency [3]: inactive

CCN(CC)c1ccc2c(O)c(C=Nc3ccc(CC(=O)O)c(-c4c5c(nc6ccccc46)CCC(C(=O)NN)C5)c3)c(=O)oc2c1 (stereo not drawn)
Potency [1]: inactive
Potency [2]: 6.01 µM (active)
Potency [3]: inactive
Potency [4]: inactive

CC(O)/C=C/C1OC(=O)CC1Nc1ccc(C(=O)O)cc1 (stereo not drawn)
Potency [1]: inactive
Potency [2]: inactive
Potency [3]: inactive

CC(O)/C=C/C1(O)C2(C)COC1(C)CC(O)C2 (stereo not drawn)
Potency [1]: inactive
Potency [2]: inactive
Potency [3]: inactive
Potency [4]: inactive

COc1cc(Br)c(Nc2nc(-c3c(C)nc4ncccn34)cs2)c(Br)c1
Potency [1]: inactive
Potency [2]: inactive
Potency [3]: inactive
Potency [4]: inactive
